Reference: the antibiotic and cytotoxicity screens of Wong et al. (2023)
Among all 39,000 compounds or so, about 3,300 (8.5%) were called active. The list comes from a sample in which actives are over-represented; it also holds similar structures and randomly drawn compounds.

Each molecule was assayed on HepG2 (assay: cytotoxicity call (relative viability < 0.9)). Settings: 10 µM.
In the case of `C[C@H]1CN([C@@H](C)CO)C(=O)CCCn2nncc2CO[C@H]1CN(C)S(=O)(=O)c1ccc(-n2cccn2)cc1`, the cytotoxicity call was “inactive”. `C[C@@H]1CN([C@@H](C)CO)C(=O)Cc2cc(NS(=O)(=O)c3ccc(F)cc3)ccc2O[C@@H]1CN(C)CC1CC1` was tested, and the cytotoxicity call was “inactive”. `COc1ccc(NC(=O)Nc2ccc3c(c2)[C@H]2C[C@H](CC(=O)NCc4ccncc4)O[C@@H](CO)[C@H]2O3)cc1` was tested, and the cytotoxicity call was “inactive”. With `C[C@@H]1CCCCO[C@@H](CN(C)S(=O)(=O)c2ccc(Cl)cc2)[C@@H](C)CN([C@H](C)CO)C(=O)c2cc(NC(=O)C3CCCCC3)ccc2O1` the cytotoxicity call was “inactive”. For `COc1cccc(NC(=O)N[C@@H]2CC[C@H](CC(=O)N3CCN(C)CC3)O[C@@H]2CO)c1`, the cytotoxicity call was “inactive”. For `C[C@@H]1CN([C@H](C)CO)S(=O)(=O)c2ccc(C#Cc3ccccc3F)cc2O[C@@H]1CN(C)C(=O)Cc1cccnc1`, the cytotoxicity call was “inactive”. `CN(C)c1nc2ncnc(N)c2[nH]1` was tested, and the cytotoxicity call was “inactive”. In the case of `C[C@@H]1CN([C@@H](C)CO)C(=O)c2cccc(NC(=O)Nc3ccc(C(F)(F)F)cc3)c2O[C@@H]1CN(C)Cc1ccc2c(c1)OCO2`, the cytotoxicity call was “active”. In the case of `C[C@@H]1CN([C@H](C)CO)C(=O)Cc2cc(NC(=O)CCCCCC(=O)Nc3ccccc3N)ccc2O[C@H]1CN(C)C(=O)Nc1ccccc1`, the cytotoxicity call was “inactive”. For `C[C@H](CO)N1C[C@H](C)[C@H](CN(C)Cc2ccc(C(F)(F)F)cc2)Oc2ccc(NC(=O)Nc3cccc4ccccc34)cc2C1=O`, the cytotoxicity call was “active”. `C[C@H](CO)N1C[C@H](C)[C@H](CN(C)Cc2ccc(-c3ccccc3)cc2)Oc2ccc(NC(=O)C3CC3)cc2C1=O` was tested, and the cytotoxicity call was “inactive”. With `C[C@H](CO)N1C[C@H](C)[C@H](CN(C)S(=O)(=O)c2ccc(F)cc2)Oc2c(NS(=O)(=O)c3ccc(F)cc3)cccc2C1=O` the cytotoxicity call was “inactive”. For `C[C@@H]1CN([C@H](C)CO)C(=O)c2cc(NC(=O)Nc3cccc4ccccc34)ccc2O[C@@H](C)CCCCO[C@@H]1CN(C)S(=O)(=O)c1cn(C)cn1`, the cytotoxicity call was “inactive”. For `COc1cccc(C(=O)Nc2ccc3c(c2)C(=O)N(C)[C@H]2CC[C@@H](CC(=O)NCCCN4CCOCC4)O[C@@H]2CO3)c1`, the cytotoxicity call was “inactive”. `C[C@H]1CN([C@@H](C)CO)C(=O)CCCn2cc(nn2)CO[C@@H]1CN(C)C(=O)Nc1ccc(C(F)(F)F)cc1` was tested, and the cytotoxicity call was “inactive”. With `COCCNC(=O)C[C@H]1CC[C@H]2[C@@H](COC[C@H](O)CN2C(=O)Nc2ccccc2OC)O1` the cytotoxicity call was “inactive”. In the case of `C[C@H]1CN([C@@H](C)CO)C(=O)Cc2cc(NC(=O)Nc3ccc(C(F)(F)F)cc3)ccc2O[C@H]1CN(C)Cc1ccccc1`, the cytotoxicity call was “active”. With `O=C(ON1C(=O)CCC1=O)c1ccccc1` the cytotoxicity call was “inactive”. With `COc1cccc(C#Cc2ccc3c(c2)O[C@@H](CN(C)C(=O)c2ccccn2)[C@@H](C)CN([C@@H](C)CO)S3(=O)=O)c1` the cytotoxicity call was “inactive”. For `C[C@@H]1CN([C@@H](C)CO)C(=O)c2cc(NC(=O)Nc3cccc4ccccc34)ccc2O[C@H]1CN(C)Cc1ccccc1`, the cytotoxicity call was “inactive”.
